Reference: PubChem BioAssay
Records with an inconclusive call do not appear. Active and inactive are the calls of the source.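 The calls were made as follows, unless noted: active = normalized viability below 100% at a tested concentration; inactive = the rest.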

Legend:
[1] = viability loss in pontine glioma line – cell-based, SU-DIPG-XVII, MIPE5.0, CellTiter-Glo, qHTS, dose response (AID 1347060; cut-off not given, nearly all actives have AC50 up to about 26 µM;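 as to AC50: cells exposed to compound for 48 hours before viability readout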); details: CellTiter-Glo ATP luminescence
[2] = viability loss in pontine glioma line – cell-based, JHH-DIPG-1, MIPE4.0, CellTiter-Glo, qHTS, dose response (AID 1347062; cut-off not given, nearly all actives have AC50 up to about 27 µM;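 as to AC50: cells exposed to compound for two days before readout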); details: JHH-DIPG-1 viability, CellTiter-Glo ATP luminescence
[3] = viability loss in pontine glioma line – cell-based, SU-DIPG-XIII, MIPE5.0, CellTiter-Glo, qHTS, dose response (AID 1347064; cut-off not given, nearly all actives have AC50 up to about 23 µM;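 as to AC50: cells exposed to compound for 48 hours before the viability read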); details: CellTiter-Glo ATP luminescence
[4] = JHH-DIPG-1 glioma cell viability, MIPE5.0 library, CellTiter-Glo luminescence, qHTS (AID 1347067; cut-off not given, nearly all actives have AC50 up to about 26 µM;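 also: cells exposed to compound for 48 hours before readout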); details: JHH-DIPG-1 glioma viability, CellTiter-Glo ATP luminescence
[5] = growth inhibition of DIPG cells – cell-based, MIPE5.0 library, qHTS (AID 1347068; cut-off not given, nearly all actives have IC50 up to about 30 µM;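 as to IC50: cells exposed to compound for 48 hours before viability readout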); details: SU-DIPG-XXV viability
[6] = viability loss with induced miR-34 in A549 – imaging, A549 dox-inducible miR-34, nuclei and caspase counts, primary screen (AID 1347080;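 active = compounds whose cell count with miR-34 switched on is under 0.7 times the count with it off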); details: A549 miR-34 inducible, Hoechst nuclei count, 48 h
[7] = MELAS cybrid and Rieske KO viability enhancers – cell-based, MELAS cybrids, Rieske KO mouse fibroblasts, CellTiter-Glo, primary screen (AID 1508586;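 active = mean z-score across replicates of 1.96 or higher in either the MELAS or the Rieske mutant cell line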;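 also: z relative to plate mean and SD of compound and empty wells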); details: low glucose
[8] = viability loss in pontine glioma line – cell-based, SU-DIPG-XXV, MIPE5.0, CellTiter-Glo, qHTS, dose response (AID 1347065; cut-off not given, nearly all actives have AC50 up to about 26 µM;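 also: cells exposed to compound for 48 hours before ATP readout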); details: CellTiter-Glo ATP luminescence
[9] = growth inhibition of DIPG cells – cell-based, MIPE4.0 library, CellTiter-Glo luminescence, qHTS (AID 1347066; cut-off not given, nearly all actives have AC50 up to about 30 µM;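 also: cells exposed to compound for 48 hours before readout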); details: SU-DIPG-VI viability, CellTiter-Glo ATP luminescence
[10] = compounds altering HSF1 focus formation in cells – imaging, Selleck Cancer Library (AID 1347162; in the data active = plate-normalised HSF1 focus index below about 0.46); details: human cells, HSF1 nuclear foci imaging, at 10 µM; SSMD: measured here: HSF1 foci SSMD mean; cell count: measured here: cell number; plate-normalised HSF1 focus index: stronger effect = lower value
[11] = drug combination growth inhibition, ovarian cancer – cell-based, oncology-focused library, rucaparib conditional, profiling panel (AID 1508598); details: patient-derived ovarian cancer cells, CellTiter-Glo viability, 144 h, stronger effect = lower value
[12] = growth inhibition, single agent or in combination, cell-based, chromothripsis tumors, cisplatin or BGB combos (AID 1671449; in the data active = inhibition above about 80%;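 also: cells exposed for 96 hours; 0% = vehicle DMSO and 100% = killing by high DMSO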); details: LFS_MB_P medulloblastoma cells
[13] = growth inhibition, single agent and combos, cell-based, chromothripsis tumors, cisplatin or BGB combos (AID 1671450; in the data active = inhibition above about 80%;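 also: cells exposed to compound for four days; 0% = vehicle DMSO and 100% = cell killing by high DMSO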); details: HDN33 neuroblastoma cells, stronger effect = higher value
[14] = growth inhibition, single agents and combos, ICB984, cell-based, cisplatin or BGB combos, synergistic combos for chromothripsis tumors (AID 1671451; call rule not given here;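 also: cells exposed for 96 hours before readout; 0% = vehicle DMSO and 100% = killing by high DMSO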); details: ICB984 medulloblastoma cells, drug combinations, stronger effect = higher value
[15] = growth inhibition, single agents and combos, HTB85, cell-based, BGB or cisplatin IC20 combos, synergistic combos for chromothripsis tumors (AID 1671453; in the data active = inhibition above about 80%;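 also: cells exposed for 96 hours before readout; 0% = vehicle DMSO and 100% = high DMSO killing control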); details: HTB85 osteosarcoma cells, drug combinations, stronger effect = higher value
[16] = growth inhibition, MDA-MB-436, cell-based, BGB or cisplatin combos, synergistic combos for chromothripsis tumors (AID 1671458; call rule not given here;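 also: cells exposed for 96 hours; 0% = vehicle DMSO and 100% = killing by high DMSO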); details: MDA-MB-436 breast carcinoma growth inhibition, drug combinations, stronger effect = higher value
[17] = BT084 cell growth, single and combined drugs, ICGC_MB145, cisplatin and BGB IC40 combos (AID 1671461; in the data active = inhibition above about 80%;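 also: cells exposed to drugs for 96 hours; 0% = vehicle DMSO and 100% = high DMSO full killing control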); details: BT084 medulloblastoma cells, drug combinations, stronger effect = higher value
[18] = RCMB18 cell growth, single agent and combined, cisplatin and BGB IC40 combos (AID 1671462; in the data active = inhibition above about 80%;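 also: cells exposed to compound for four days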); details: RCMB18 medulloblastoma cells, stronger effect = higher value
[19] = CRL1545 cell growth, single agent and combined, cisplatin and BGB IC20 combos (AID 1671464; in the data active = inhibition above about 80%;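 also: cells exposed to compound for 96 hours before readout; 0% = vehicle DMSO and 100% = high DMSO killing control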); details: CRL1545 osteosarcoma cells, stronger effect = higher value
[20] = stronger effect = lower value, cell number ratio, induced over uninduced
[21] = measured here: relative caspase fold change +Dox/-Dox
[22] = measured here: total cells with miR-34 induction, stronger effect = lower value
[23] = measured here: total cells without miR-34 induction
[24] = MELAS cybrid survival, CellTiter-Glo 48 h, stronger effect = higher value
[25] = Rieske KO mouse fibroblast survival, CellTiter-Glo 72 h
[26] = measured here: with BGB IC20 combination, at 0.5 µM
[27] = measured here: with cisplatin IC20 combination, at 0.5 µM

C=CC[N+]1([C@H]2C[C@H]3[C@@H]4CC[C@H]5C[C@H](O)[C@@H](N6CCOCC6)C[C@]5(C)[C@H]4CC[C@]3(C)[C@H]2OC(C)=O)CCCC1
outcome [1]: inactive | outcome [2]: inactive | outcome [3]: inactive | outcome [4]: inactive | outcome [5]: inactive | fold change [6, 20]: 0.847 (inactive) | fold change [6, 21]: 1.54 | cell count [6, 22]: 9100 | cell count [6, 23]: 10700 | z-score [7, 24]: 0.124 (inactive) | z-score [7, 25]: -0.444

Nc1ccccc1NC(=O)c1ccc(CNc2nccc(-c3cccnc3)n2)cc1
AC50 [1]: 2630 nM (active) | AC50 [2]: 1480 nM (active) | AC50 [3]: 1480 nM (active) | AC50 [8]: 590 nM (active) | AC50 [9]: 1180 nM (active) | AC50 [4]: 1180 nM (active) | IC50 [5]: 2630 nM (active) | fold change [6, 20]: 1.16 (inactive) | fold change [6, 21]: 0.733 | cell count [6, 22]: 1740 | cell count [6, 23]: 1500 | SSMD [10]: 2.12 | cell count [10]: 7260 | plate-normalised HSF1 focus index [10]: 1.13 (inactive) | z-score [7, 24]: -0.546 (inactive) | z-score [7, 25]: -2.11 | viability ([11]; at 0.000305 µM, OCI-C5x cells, with rucaparib 10 µM, 100% = cells with rucaparib alone): 107% (inactive) | viability ([11]; at 0.000305 µM, OCI-C5x cells, without rucaparib): 111% (inactive) | viability ([11]; at 0.000305 µM, OCI-P5x cells, with rucaparib 20 µM, 100% = cells with rucaparib alone): 122% (inactive) | viability ([11]; at 0.000305 µM, OCI-P5x cells, without rucaparib): 119% (inactive) | viability ([11]; at 0.00122 µM, OCI-C5x cells, with rucaparib 10 µM, 100% = cells with rucaparib alone): 112% (inactive) | viability ([11]; at 0.00122 µM, OCI-C5x cells, without rucaparib): 110% (inactive) | viability ([11]; at 0.00122 µM, OCI-P5x cells, with rucaparib 20 µM, 100% = cells with rucaparib alone): 110% (inactive) | viability ([11]; at 0.00122 µM, OCI-P5x cells, without rucaparib): 116% (inactive) | viability ([11]; at 0.00488 µM, OCI-C5x cells, with rucaparib 10 µM, 100% = cells with rucaparib alone): 118% (inactive) | viability ([11]; at 0.00488 µM, OCI-C5x cells, without rucaparib): 115% (inactive) | viability ([11]; at 0.00488 µM, OCI-P5x cells, with rucaparib 20 µM, 100% = cells with rucaparib alone): 107% (inactive) | viability ([11]; at 0.00488 µM, OCI-P5x cells, without rucaparib): 108% (inactive) | viability ([11]; at 0.0195 µM, OCI-C5x cells, with rucaparib 10 µM, 100% = cells with rucaparib alone): 119% (inactive) | viability ([11]; at 0.0195 µM, OCI-C5x cells, without rucaparib): 117% (inactive) | viability ([11]; at 0.0195 µM, OCI-P5x cells, with rucaparib 20 µM, 100% = cells with rucaparib alone): 101% (inactive) | viability ([11]; at 0.0195 µM, OCI-P5x cells, without rucaparib): 96.7% (active) | viability ([11]; at 0.0781 µM, OCI-C5x cells, with rucaparib 10 µM, 100% = cells with rucaparib alone): 110% (inactive) | viability ([11]; at 0.0781 µM, OCI-C5x cells, without rucaparib): 101% (inactive) | viability ([11]; at 0.0781 µM, OCI-P5x cells, with rucaparib 20 µM, 100% = cells with rucaparib alone): 103% (inactive) | viability ([11]; at 0.0781 µM, OCI-P5x cells, without rucaparib): 94.4% (active) | viability ([11]; at 0.313 µM, OCI-C5x cells, with rucaparib 10 µM, 100% = cells with rucaparib alone): 67.3% (active) | viability ([11]; at 0.313 µM, OCI-C5x cells, without rucaparib): 71.1% (active) | viability ([11]; at 0.313 µM, OCI-P5x cells, with rucaparib 20 µM, 100% = cells with rucaparib alone): 72% (active) | viability ([11]; at 0.313 µM, OCI-P5x cells, without rucaparib): 77.1% (active) | viability ([11]; at 1.25 µM, OCI-C5x cells, with rucaparib 10 µM, 100% = cells with rucaparib alone): 6.09% (active) | viability ([11]; at 1.25 µM, OCI-C5x cells, without rucaparib): 5.69% (active) | viability ([11]; at 1.25 µM, OCI-P5x cells, with rucaparib 20 µM, 100% = cells with rucaparib alone): 15.2% (active) | viability ([11]; at 1.25 µM, OCI-P5x cells, without rucaparib): 19.7% (active) | viability ([11]; at 5 µM, OCI-C5x cells, with rucaparib 10 µM, 100% = cells with rucaparib alone): 5.71% (active) | viability ([11]; at 5 µM, OCI-C5x cells, without rucaparib): 5.7% (active) | viability ([11]; at 5 µM, OCI-P5x cells, with rucaparib 20 µM, 100% = cells with rucaparib alone): 9.81% (active) | viability ([11]; at 5 µM, OCI-P5x cells, without rucaparib): 8.93% (active) | inhibition ([12]; at 0.5 µM, stronger effect = higher value): 2.35% (inactive) | inhibition ([12]; measured here: combination with BGB IC20, at 0.005 µM): -20.9% | inhibition ([12]; measured here: combination with BGB IC40, at 0.005 µM): -59.1% | inhibition ([12]; measured here: combination with BGB IC40, at 0.05 µM): -23.9% | inhibition ([12]; measured here: combination with cisplatin, at 0.5 µM, stronger effect = higher value): 45.4% | inhibition ([12]; measured here: combination with cisplatin, at 5 µM, stronger effect = higher value): 109% | inhibition ([13]; BGB combo, at 5 µM): 98.8% | inhibition ([13]; at 0.5 µM): 51.5% (inactive) | inhibition ([13]; cisplatin combo, at 5 µM): 100% | inhibition [13, 26]: 59.9% | inhibition [13, 27]: 50.6% | inhibition ([13]; single agent, at 5 µM): 99.4% | inhibition ([14]; BGB IC20 combo, at 0.005 µM): 8.79% | inhibition ([14]; BGB IC40 combo, at 0.005 µM): 19.9% | inhibition ([14]; BGB IC40 combo, at 0.05 µM): 92.5% | inhibition ([14]; at 0.5 µM): -29.5% (inactive) | inhibition ([14]; cisplatin combo, at 0.05 µM): 92.7% | inhibition ([14]; cisplatin combo, at 0.5 µM): -33.3% | inhibition ([14]; cisplatin combo, at 5 µM): -7.7% | inhibition ([14]; measured here: 5 uM single agent, at 5 µM): -12.8% | inhibition ([15]; at 0.5 µM): 18.4% (inactive) | inhibition ([15]; measured here: with BGB IC20, at 0.5 µM): 20.6% | inhibition ([15]; measured here: with BGB IC20, at 5 µM): 98.9% | inhibition ([15]; measured here: with cisplatin IC20, at 0.5 µM): 17.4% | inhibition ([15]; measured here: with cisplatin IC20, at 5 µM): 99.2% | inhibition ([15]; single agent, at 5 µM): 99.2% | inhibition ([16]; at 0.5 µM): 23.7% (inactive) | inhibition ([16]; measured here: BGB combination, at 0.5 µM): 20.7% | inhibition ([16]; measured here: BGB combination, at 5 µM): 64.6% | inhibition ([16]; measured here: cisplatin combination, at 0.5 µM): 9.8% | inhibition ([16]; measured here: cisplatin combination, at 5 µM): 64% | inhibition ([17]; at 0.5 µM): 50.1% (inactive) | inhibition ([17]; cisplatin combination, at 0.5 µM): 50.8% | inhibition ([17]; cisplatin combination, at 5 µM): 83.4% | inhibition ([17]; measured here: BGB IC40 combination 0.05 uM, at 0.05 µM): -5.63% | inhibition ([17]; single agent, at 5 µM): 99.8% | inhibition ([18]; at 0.5 µM): 56.4% (inactive) | inhibition ([18]; cisplatin combo, at 5 µM): 95.3% | inhibition ([18]; measured here: BGB IC40 combination, at 0.05 µM): -6.4% | inhibition ([18]; measured here: combination with cisplatin, at 0.5 µM): 76.3% | inhibition ([18]; single agent, at 5 µM): 94.7% | inhibition ([19]; at 0.5 µM): 66.9% (inactive) | inhibition [19, 26]: 49.6% | inhibition [19, 27]: 75.1% | inhibition ([19]; single agent, at 0.05 µM): 31.7% | inhibition ([19]; single agent, at 5 µM): 90.8%
